Shown are actives, neighbours in structure and some others; about 2.4% of the full set was active somewhere.
CendR NRP1 mod: alters CendR peptide binding to human NRP-1; O14786; FAM-RPARPAR peptide binding to NRP-1, fluorescence polarization; inhibition, % at 25 µM; 0.85% of 360,000 active; AID 602438;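 active means inhibition or corrected inhibition above about 18%, plus a signal ratio from 0.5 to 1.5, limit read from the data, passing the limit was not always enough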
APOBEC3A inh: human APOBEC3A DNA deaminase inhibition. inhibition, % at 20 µM. recombinant A3A, FAM/TAMRA ssDNA deamination fluorescence. P31941. 0.41% of 330,000 active;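 active means at least 40% inhibition at 20 µM here, with at most 30% in a related deaminase screen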;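 further: plate controls were A3A with DMSO for no effect and wells lacking A3A enzyme for full effect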
Target sequence (P31941 whole entry, looked up): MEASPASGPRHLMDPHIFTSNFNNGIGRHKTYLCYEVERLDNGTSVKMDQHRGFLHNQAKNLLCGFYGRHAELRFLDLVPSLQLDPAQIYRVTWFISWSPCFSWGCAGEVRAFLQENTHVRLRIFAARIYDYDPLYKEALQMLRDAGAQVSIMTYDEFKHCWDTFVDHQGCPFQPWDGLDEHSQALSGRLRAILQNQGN
APOBEC3G inh: APOBEC3G (human) deaminase inhibition; Q9HC16; inhibition, % at 20 µM; 0.28% of 330,000 active; recombinant A3G, ssDNA deamination FAM/TAMRA fluorescence;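 active means inhibition of at least 40% at 20 µM, with no more than 30% in the related APOBEC3A deaminase screen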;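 further: plate controls were DMSO wells with A3G for no effect and wells lacking A3G enzyme for full effect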
Target sequence (Q9HC16 whole entry, looked up): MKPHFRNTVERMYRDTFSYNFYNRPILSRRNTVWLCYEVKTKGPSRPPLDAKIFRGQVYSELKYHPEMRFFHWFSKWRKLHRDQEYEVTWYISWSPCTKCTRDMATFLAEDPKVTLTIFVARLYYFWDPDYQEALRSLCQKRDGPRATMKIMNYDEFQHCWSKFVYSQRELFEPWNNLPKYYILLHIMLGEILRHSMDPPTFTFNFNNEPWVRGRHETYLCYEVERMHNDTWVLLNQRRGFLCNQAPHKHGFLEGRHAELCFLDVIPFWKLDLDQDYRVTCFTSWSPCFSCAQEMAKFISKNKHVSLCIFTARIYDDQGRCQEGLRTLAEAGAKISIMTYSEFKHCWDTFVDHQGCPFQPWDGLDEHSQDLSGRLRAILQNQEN
ADAM17 inh: ADAM17 inhibition, QFRET primary screen; P78536; recombinant ADAM17, EDANS/DABCYL FRET peptide cleavage; inhibition, % at 6.95 µM; 0.83% of 370,000 active; AID 720648;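 active means inhibition above the mean of compounds lying between control limits plus 3 SD, set per campaign, cut at about 8.5% in these data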;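 further: 0% = DMSO-only wells as the low control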
ADAM10 inh: ADAM10 inhibition, QFRET primary screen | O14672 | recombinant ADAM10, EDANS/DABCYL FRET peptide cleavage, 3 h | inhibition, % at 7 µM | 0.62% of 370,000 active;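 active means inhibition above a per-campaign cutoff equal to the mean of compounds falling between control-based bounds plus 3 SD, cut at about 20% in these data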;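 further: 0% = DMSO wells while the 100% control is not disclosed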
ADAM10 counter: inhibits human ADAM10 in ADAM17 exosite counter-screen. shares compounds with ADAM17 inh. recombinant ADAM10, EDANS/DABCYL FRET peptide cleavage, 3 h. inhibition, % at 6.95 µM. 47% of 2,900 active;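 active means mean inhibition over the triplicate runs exceeds the activity threshold set in the earlier primary screen, cut at about 20% in these data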;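 further: 0% = DMSO wells and 100% = marimastat wells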
ADAM17 confirm: confirmation of inhibitors of human ADAM17; shares compounds with ADAM17 inh; AID 743257; 65% of 2,900 active; recombinant ADAM17, EDANS/DABCYL QFRET peptide cleavage; inhibition, % at 6.95 µM;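 active means mean inhibition across replicates above the hit cutoff set in the primary screen, cut at about 8.5% in these data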;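 further: 0% = DMSO wells and 100% = marimastat wells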
Numbers without * were called inactive; . = not tested or not shown.

SMILES	CendR NRP1 mod	APOBEC3A inh	APOBEC3G inh	ADAM17 inh	ADAM10 inh	ADAM10 counter	ADAM17 confirm
COC(=O)[C@]12C[C@H](CC(=O)N3CCCC3)C(=O)N(CCc3ccc(OC)c(OC)c3)C1=C[C@H](COCc1ccccc1)O[C@@H]2C	.	.	.	-4	-4	.	.
COc1ccc(-c2noc(CCC(=O)NCc3cc(Br)ccc3OC)n2)cc1	-9	-1	-3	2	2	.	.
NCC(O)CN(c1ccccc1)c1ccccc1 (centres undefined)	-6	-4	-4	0	3	.	.
Cc1cc(NS(=O)(=O)c2ccc(NC(=O)Cc3ccccc3)cc2)no1	.	.	.	-7	-5	.	.
COc1ccc2c(c1)CCCN2C(=O)C1CCCN(S(=O)(=O)c2cccs2)C1 (centres undefined)	.	.	.	3	6	.	.
COc1ccc2c(c1)C(=O)N1[C@H]3c4cc(C)ccc4OC[C@@H]3[C@H](c3ccccc3)[C@]1(C)C(=O)N2	-3	0	-10	8.9*	14	6	9.6*
CC(C)OP(=O)(O)C(C)NC(=O)OCc1ccccc1 (centres undefined)	.	.	.	-3	-1	.	.
CN(C)c1ccc(C(=O)NCCc2ccccc2-c2ccccc2CCC(=O)NCc2ccccc2)cc1	.	.	.	-1	-1	.	.
CCC[C@H]1CN(c2ccc(Br)cc2)C(=O)[C@@H]1CC(=O)Nc1ccc(OC)cc1	-8	.	.	-2	-8	.	.
COc1ccc(S(=O)(=O)Nc2ccc3c(c2)C(=O)N([C@H](C)CO)C[C@H](C)[C@@H](CN(C)C(=O)Nc2ccc(C(F)(F)F)cc2)OCCCC[C@H](C)O3)cc1	3	.	.	10*	13	39*	21*
N#CCC(CNc1ncc(C(F)(F)F)cc1Cl)OC(=O)c1ccc(Cl)cc1Cl (centres undefined)	5	5	2	9.6*	10	41*	19*
OC(c1ccc2ccccc2c1)c1ncc(-c2ccc(C(F)(F)F)cc2)[nH]1 (centres undefined)	4	.	.	10*	10	42*	23*
CC1CCCC(C)N1C(=O)COC(=O)COc1ccc(C#N)cc1 (centres undefined)	-10	6	3	9.8*	2	4	7
CCOC(=O)c1oc2cc(O)cc(C)c2c(=O)c1-c1cscn1	-2	1	-1	10*	13	7	4
O=[N+]([O-])c1cccc2ccc(/C=C/c3ccc(Cl)cc3)nc12	8	3	-2	6	9	.	.
Cc1c(C(=O)N2CCN(S(=O)(=O)c3ccccc3)CC2)oc2ccc(Br)cc12	6	-3	-4	10*	12	24*	14*
COc1ccccc1-c1oc2ccccc2c1-c1ccc2c(c1)OCO2	10	2	1	-14	-61	.	.
CN(CCOC(=O)CCCc1ccccc1)C1CN(Cc2cn(Cc3ccccc3F)nn2)S(=O)(=O)C1 (centres undefined)	.	.	.	0	-1	.	.
Cc1ccc(S(=O)(=O)N(C)CC(=O)O/N=C(\N)c2cccc(Br)c2)cc1	5	-3	-3	12*	8	11	9.7*
Cc1cc(SCC(=O)Nc2cccc(S(=O)(=O)NC3=NCCCCC3)c2)c(C)cc1Br	10	0	-4	11*	15	28*	18*
CCC(C)[C@H]1CNC(=S)N1CCc1cccc2ccccc12 (some centres undefined)	21	-1	-2	13*	6	5	3
Cc1ccccc1C(=O)c1c[nH]c(C(=O)NCC2CCCO2)c1 (centres undefined)	9	-6	-9	9.2*	9	-10	1
COC(=O)C1=C(C(=O)OC)[C@@]2([C@H](Cc3ccc(C)cc3)Nc3ccccc3)C=C[C@@H]1O2	.	.	.	3	8	.	.
Cc1cc(C)c(C)c(S(=O)(=O)N2CCC(C(=O)NCc3cccs3)CC2)c1C	-5	.	.	8.8*	13	4	1
CCCCCC(=O)Nc1cccc(C2=NOC3(C2)C[C@H](C(N)=O)N(C(=O)CCCCC)C3)c1 (some centres undefined)	-7	0	-3	-1	5	.	.
SMILES	CendR NRP1 mod	APOBEC3A inh	APOBEC3G inh	ADAM17 inh	ADAM10 inh	ADAM10 counter	ADAM17 confirm
CCCCCCCCN1C(=O)[C@@H](CC(=O)N2CCN(C(=O)C3CC3)CC2)C[C@@]2(C(=O)OC)C1=C[C@H](C(C)(C)C)O[C@@H]2C	.	.	.	0	2	.	.
CC(=O)Nc1cc2c3c(c1)CCC(=O)N3CCC2	12	-6	-9	0	-8	.	.
COc1ccc(S(=O)(=O)NC(C)C(=O)N2CCCC2)cc1C (centres undefined)	5	0	-1	0	3	.	.
O=C(NCCn1cc(SCc2ccc(F)cc2)c2ccccc21)c1c(F)cccc1F	-9	-5	-7	9.3*	12	41*	21*
O=C(COC(=O)/C=C/c1ccc(Cl)cc1)NC(=O)NCc1ccccc1	14	-2	-9	9.9*	-6	26*	15*
COc1ccc(-n2c(SCC(=O)Nc3ccccc3-c3ccccc3)nnc2-c2ccccn2)cc1	.	.	.	5	7	.	.
Cc1ccc(-n2nnnc2CNC(=O)C2CC(=O)N(c3ccccc3)C2)cc1C (centres undefined)	28*	-2	-6	9.4*	2	1	4
Cc1ccc(-c2cc(-c3nnc(SCC(=O)N4c5ccccc5Sc5ccccc54)n3N)[nH]n2)cc1	.	.	.	-1	-6	.	.
COc1ccc(-c2n[nH]c(C)c2-c2ccc(Cl)cc2)c(O)c1OC	-3	0	-4	11*	10	22*	8
C[C@@H]1ON(C)[C@H]2C[C@H]3c4cc(N5CCN(C)CC5)ccc4CCN3C[C@@H]12	.	.	.	-1	-1	.	.
CC(C)n1cc(NC(=O)C2CC(c3cccc(Br)c3)=NO2)cn1 (centres undefined)	3	-1	-3	9.0*	13	-5	-3
Cc1ccsc1C=Nn1c(-c2n[nH]c3c2CCC3)n[nH]c1=S	.	.	.	-1	-3	.	.
O=C(Nc1ccc2c(c1)OCCO2)C(C1CC1)N1CCN(c2ccc(C(F)(F)F)cn2)CC1 (centres undefined)	7	.	.	8.8*	9	17	11*

Screening results: PubChem, several laboratories
